The text below walks through data of PubChem BioAssay (NCI).

Compounds without any hit were thinned out: in the full panel of roughly 83,000, 20% have a hit.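 Testing used 96-well plates and a 48-hour single-concentration exposure. Example: -40 means 40% of the starting cells died.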 Values without a mark were called inactive. Active and inactive are the calls of the source. The calls were made as follows: active = growth percent below 10; inactive = the rest.

Among the test systems are SR leukemia; RPMI-8226 leukemia; OVCAR-8 ovarian; OVCAR-5 ovarian; OVCAR-4 ovarian; SK-OV-3 ovarian; IGROV1 ovarian; OVCAR-3 ovarian; HS 578T breast; NCI/ADR-RES ovarian; T-47D breast; BT-549 breast; MDA-MB-435 melanoma; SW-620 colon; MCF7 breast; HCT-116 colon; HCC-2998 colon; KM12 colon.
What all share (experiment): NCI-60 one-dose screen, 48 h (100 = growth as untreated, 0 = no growth, -100 = all killed)
Common to all, as to conditions: 10 µM

As for `CCCc1c(CC)c(=N)c2ccccc2n1C`, the growth in the assay with SR leukemia is -27.5% (active); with RPMI-8226 leukemia it was -17% (active); with OVCAR-8 ovarian, 76.1%; in the assay on OVCAR-5 ovarian, 100%; with OVCAR-4 ovarian, 79.7%; in the assay with SK-OV-3 ovarian, 91.3%. Besides, the growth with IGROV1 ovarian is 82.8%; in the assay on OVCAR-3 ovarian it was 85%; with HS 578T breast, 76.5%; with NCI/ADR-RES ovarian, 78.6%; in the assay with T-47D breast it was 73%; in the assay with BT-549 breast it was 81.8%. Besides, the growth in the assay with MDA-MB-435 melanoma is 7.61% (active); with SW-620 colon, 57.8%; in the assay on MCF7 breast, 32%; in the assay on HCT-116 colon, 27.7%; in the assay on HCC-2998 colon, 15.5%.
For the compound `O=C(Nc1ccc(Oc2ccc(Nc3nc4ccccc4s3)cc2)cc1)Nc1ccc(Cl)c(Cl)c1`, the growth was 8.33% (active) in the assay on SR leukemia; 22.2% in the assay with RPMI-8226 leukemia; 32.6% in the assay on OVCAR-8 ovarian; 70.5% with OVCAR-5 ovarian; 24.9% in the assay with OVCAR-4 ovarian; 69% with SK-OV-3 ovarian. Also, the growth in the assay on IGROV1 ovarian was 39.4%; in the assay on OVCAR-3 ovarian, 22.8%; with HS 578T breast it was 61.9%; in the assay on NCI/ADR-RES ovarian, 25.3%; in the assay on T-47D breast, 13.9%; in the assay on BT-549 breast it was 59.5%. Besides, the growth with MDA-MB-435 melanoma was 25.4%; in the assay on SW-620 colon, 33.6%; in the assay with MCF7 breast, 29.3%; in the assay on HCT-116 colon it was 16.8%; with HCC-2998 colon it was 29.4%; in the assay on KM12 colon, 20.7%.
In the case of `O=C1/C(=C/c2ccc(O)cc2)CSc2ccc(Cl)cc21`, the growth with SR leukemia was 62.7%; in the assay on RPMI-8226 leukemia it was 98.2%; in the assay with OVCAR-8 ovarian, 89.8%; in the assay with OVCAR-5 ovarian it was 95.2%; in the assay with OVCAR-4 ovarian, 94.9%; in the assay on SK-OV-3 ovarian, 105%. Moreover, the growth was 16.7% in the assay with IGROV1 ovarian; 90.4% in the assay on OVCAR-3 ovarian; 71.1% with HS 578T breast; 82.2% in the assay on NCI/ADR-RES ovarian; 64.8% with T-47D breast; 81.9% with BT-549 breast. Further, the growth is 71.1% with MDA-MB-435 melanoma; 27.9% in the assay on SW-620 colon; 20.5% in the assay on MCF7 breast; 31.2% in the assay on HCT-116 colon; 94.4% in the assay with HCC-2998 colon; 35.1% in the assay on KM12 colon.
Turning to `COc1cc(-c2cc(-c3cc(OC)c(OC)c(OC)c3)nc3nc(N)[nH]c(=O)c23)ccc1Oc1ccnc2cc(Cl)ccc12`, the growth in the assay with SR leukemia was 5.24% (active); with RPMI-8226 leukemia, 19.7%; in the assay on OVCAR-8 ovarian it was 42.1%; in the assay on OVCAR-5 ovarian, 103%; with OVCAR-4 ovarian, 39%; in the assay on SK-OV-3 ovarian it was 26.2%. Also, the growth with IGROV1 ovarian was 52.8%; with OVCAR-3 ovarian, -26.1% (active); in the assay with HS 578T breast, 36.3%; in the assay with NCI/ADR-RES ovarian it was 21.8%; in the assay on T-47D breast it was 30.3%; in the assay on BT-549 breast, 34.9%. For the same compound, the growth in the assay with MDA-MB-435 melanoma is -57.6% (active); with SW-620 colon, 19.6%; in the assay with MCF7 breast, 17.4%; in the assay on HCT-116 colon, 16.1%; in the assay on HCC-2998 colon it was 56.9%; with KM12 colon, 13.5%.
On to `CCSc1nc2c([nH]1)c(=O)n(C)c(=S)n2C`, for which the growth was 118% with SR leukemia; 112% in the assay on RPMI-8226 leukemia; 108% with OVCAR-8 ovarian; 99.1% with OVCAR-5 ovarian; 114% in the assay with OVCAR-4 ovarian; 103% in the assay with SK-OV-3 ovarian. For the same compound, the growth with IGROV1 ovarian was 116%; in the assay with OVCAR-3 ovarian it was 112%; in the assay on HS 578T breast it was 115%; in the assay with NCI/ADR-RES ovarian it was 105%; with T-47D breast, 99.6%; in the assay with BT-549 breast it was 118%. Besides, the growth with MDA-MB-435 melanoma was 109%; in the assay on SW-620 colon, 102%; in the assay on MCF7 breast it was 113%; in the assay with HCT-116 colon, 114%; in the assay with HCC-2998 colon it was 106%; in the assay with KM12 colon, 103%.
As to `COc1ccc(CSc2nc3cc(OC)c(OC)cc3c(=O)n2-c2ccc(OC)cc2OC)cc1`, the growth with SR leukemia is 59.5%; in the assay with RPMI-8226 leukemia, 63.7%; in the assay on OVCAR-8 ovarian, 89.2%; in the assay with OVCAR-5 ovarian it was 102%; with OVCAR-4 ovarian it was 83.2%; with SK-OV-3 ovarian, 114%. Further, the growth in the assay on IGROV1 ovarian is 86.1%; with OVCAR-3 ovarian it was 92.1%; in the assay on HS 578T breast, 86.7%; in the assay on NCI/ADR-RES ovarian, 79.5%; in the assay on T-47D breast it was 75.6%; in the assay on BT-549 breast it was 93.9%. Also, the growth is 62% in the assay on MDA-MB-435 melanoma; 90.3% in the assay with SW-620 colon; 83.1% with MCF7 breast; 62.9% in the assay with HCT-116 colon; 101% with HCC-2998 colon; 78.1% with KM12 colon.
For `COc1ccc(N2CCN(c3nc(-c4ccccc4)c(C#N)c(=O)[nH]3)CC2)cc1`, the growth in the assay on SR leukemia was 89.7%; with RPMI-8226 leukemia, 91.3%; in the assay on OVCAR-8 ovarian, 102%; in the assay on OVCAR-5 ovarian, 105%; in the assay with OVCAR-4 ovarian, 102%; in the assay on SK-OV-3 ovarian, 96.6%. The growth in the assay on IGROV1 ovarian is 101%; with OVCAR-3 ovarian it was 103%; in the assay on HS 578T breast, 112%; with NCI/ADR-RES ovarian, 98.9%; with T-47D breast it was 85.7%; in the assay with BT-549 breast it was 93.6%. The growth in the assay with MDA-MB-435 melanoma was 111%; in the assay with SW-620 colon, 113%; in the assay on MCF7 breast it was 93.9%; in the assay with HCT-116 colon it was 89.9%; with HCC-2998 colon, 99.8%; in the assay with KM12 colon, 96.8%.
In the case of `COc1cccc(-c2nnc(COc3ccc(-c4nc5ccc(C)cc5[nH]4)cc3OC)o2)c1`, the growth in the assay with SR leukemia is -25.7% (active); in the assay on RPMI-8226 leukemia, -12.2% (active); with OVCAR-8 ovarian, 46.9%; with OVCAR-5 ovarian, 103%; with OVCAR-4 ovarian it was 54.4%; in the assay on SK-OV-3 ovarian, 101%. The growth is 85.1% in the assay on IGROV1 ovarian; 77.4% with OVCAR-3 ovarian; 31.1% with HS 578T breast; 76.8% in the assay on NCI/ADR-RES ovarian; 50.7% with T-47D breast; 92.7% in the assay on BT-549 breast. In addition, the growth in the assay with MDA-MB-435 melanoma is 41.6%; with SW-620 colon, 64.5%; in the assay on MCF7 breast, 18.5%; in the assay on HCT-116 colon, 29.4%; in the assay on HCC-2998 colon, 88.6%; with KM12 colon, 39.7%.
